# Source: PubChem BioAssay
# This is a sample that favours compounds with a hit; in the whole collection about 9.3% have one here.
# SMN2 splice enh – enhancers of SMN2 splice variant expression. 210,000 compounds, 2.8% hits. Potency, µM (doses to about 46.1 µM), without a hit: at the highest dose activity change, positive = activation, most hits filed as activators. HEK293 SMN2-luciferase splicing reporter, luminescence, 30-36 h; further: % of control where 0% means no effect; nearly all actives have a fitted effect of over 55% in size
#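 qHTS luciferase splicing reporter: luminescence rises when SMN2 exon 7 is included in transfected HEK293 cells. Compound exposure lasted 30-36 h at 37C, with 4.5 mM final sodium butyrate as control, followed by a ONE-Glo read.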
# ELG1 genotoxic – induces genotoxicity in HEK293T cells with luciferase-tagged ELG1; 330,000 compounds, 1.3% hits; AID 504466; HEK293T ELG1-luciferase reporter, luminescence, 16 h; Potency, µM (series often up to 46 µM), for inactives: at the top dose activity change, positive = activation, actives largely listed as activators; further: % of control where 0% means no effect; nearly all actives have a fitted effect of over 60% in size
#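 Reporter readout depends on ELG1 protein level, which increases with genetic stress. After 16 hr compound exposure at 37 °C, luciferase activity was quantified using ONE-Glo.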
# FLuc modulator – counter-screen for miR-21 project: firefly luciferase inhibitors or activators; P08659; purified FLuc, Km substrates, luminescence inhibition; Potency, µM (top dose mostly 57.5 µM), for the others: at the top dose activity change, negative = inhibition, hits mostly inhibitors; 360,000 compounds, 6.9% hits; AID 588342;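 further: plate controls were vehicle for no effect and reference inhibitor for full effect; nearly all actives have a fitted effect of over 55% in size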
# Target sequence (P08659 whole entry, looked up): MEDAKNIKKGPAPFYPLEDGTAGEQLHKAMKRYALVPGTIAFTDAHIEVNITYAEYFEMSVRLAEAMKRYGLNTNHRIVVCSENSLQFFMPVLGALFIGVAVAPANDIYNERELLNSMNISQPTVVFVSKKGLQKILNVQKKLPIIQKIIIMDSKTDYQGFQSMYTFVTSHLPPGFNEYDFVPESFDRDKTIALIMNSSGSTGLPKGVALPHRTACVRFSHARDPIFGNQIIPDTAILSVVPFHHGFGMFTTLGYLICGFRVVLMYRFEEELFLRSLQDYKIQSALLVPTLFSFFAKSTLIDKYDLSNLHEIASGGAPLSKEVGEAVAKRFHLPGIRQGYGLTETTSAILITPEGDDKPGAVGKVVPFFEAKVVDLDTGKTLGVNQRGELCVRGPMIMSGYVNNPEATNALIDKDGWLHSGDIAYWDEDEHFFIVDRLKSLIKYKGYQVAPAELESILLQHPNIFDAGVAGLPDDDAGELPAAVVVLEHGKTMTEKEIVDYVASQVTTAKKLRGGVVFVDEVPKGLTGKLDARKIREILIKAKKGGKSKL
#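 Purified P. pyralis luciferase (10nM final) with 10uM D-luciferin and 10uM ATP (Km levels) in 50mM Tris acetate pH 7.5, 10mM Mg acetate, 0.01% Tween-20, 0.05% BSA; qHTS 6-point titration, ~60 µM downward; luminescence read.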
# Rab9 prom act – activates the Rab9 promoter | Huh7 Rab9 promoter-luciferase reporter, luminescence, 24 h | Potency, µM (titrated, usually from 9.22 µM), inactives show at the top dose activation, negative = inhibition, actives largely listed as activators | 320,000 compounds, 2.8% hits | AID 485297; further: % of control where 0% means no effect; nearly all actives have a fitted effect of over 60% in size
#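 Luminescence read-out: Huh7 cells stably expressing Rab9-luciferase, treated 24 h with compound at 37 °C, then lysed with luciferase reagent for 10 min at ambient before reading.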
# NPC1 prom act – activators of NPC1 promoter; Potency, µM (titrated, usually from 9.22 µM), for the others: top-dose activation, actives largely listed as activators; Huh7 NPC1 promoter luciferase reporter, 24 h; 320,000 compounds, 2.4% hits; further: % of control where 0% means no effect; nearly all actives have a fitted effect of over 60% in size
#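 Stably transfected Huh7 (NPC1 promoter→luciferase), 1500 cells/well in Opti-MEM + 10% FBS, 2 h settle, then compound 24 h at 37 °C. Luminescence after 10 min with Amplite reagent.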
# ELG1 repair inh – ELG1-dependent DNA repair inhibition. 330,000 compounds, 2.3% hits. AID 504467. HEK293T ELG1-luciferase reporter, luminescence, 16 h; DNA damage induced by 5-fluorouridine. Potency, µM (highest dose often 46.1 µM), for inactives: at the top dose activity change, negative = inhibition, hits mostly inhibitors; further: on the % scale 0 is the no-effect control and ±100 the full control effect; nearly all actives have a fitted effect of over 55% in size
#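 Overnight (16 hr) co-exposure of 2,000 cells/well to 5-fluorouridine and compound at 37 °C preceded detection. Luciferase was quantified via ONE-Glo luminescence; loss of signal denotes inhibition.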
# Starred values were filed as active, the others as inactive; ? = inconclusive; nt = no result shown; [ ] = dose if it differs, or a comment. The call rests on the fitted dose curve; in most records, active means well fitted curve in the direction sought with a large enough effect; inconclusive means small, poorly fitted or top-dose-only effect, or another doubt; inactive means no such curve, though single readings can be large; an effect the other way counts as inactive or inconclusive. Potency means the concentration at half of the fitted maximal effect.
SMILES,SMN2 splice enh,ELG1 genotoxic,FLuc modulator,Rab9 prom act,NPC1 prom act,ELG1 repair inh
O=c1oc2ccccc2cc1NCc1ccccc1O,5%,?,15µM*,17%,1%,?
CC(C)=CC(=O)N1CCC(n2nccc2NC(=O)CCc2ccccc2)CC1,nt,-3%,2%,-1%,-3%,1%
CC(=O)c1ccc(NC2OC(C)C(O)C(O)C2O)cc1 (stereo unspecified),?,7%,0%,-5%,1%,10%
COc1cccc(CNCCSc2nnnn2C)c1,-12%,-9%,0%,17%,10%,?
O=C(Nc1nccs1)c1ccc(CSc2ccccc2)o1,nt,16%,5.4µM*,2µM*,3.2µM*,?
CCOC(=O)C1=C(Cc2ccc(Cl)cc2)C(=O)c2ccccc2C1=O,-26%,-6%,21µM*,-10%,6%,18%
O=C(NNc1ccccc1Br)C(O)(c1cccc(C(F)(F)F)c1)c1cccc(C(F)(F)F)c1,-83%,-5%,3%,0%,-4%,?
Cc1nn(-c2ccccc2)c2sc(C(=O)OC3CCOC3=O)cc12 (stereo unspecified),9%,2%,15µM*,-1%,3%,15%
Cc1cc2nn(-c3ccc(F)cc3)nc2cc1N,nt,1.6µM*,0.76µM*,3.2µM*,2.5µM*,?
COc1cccc(CNC(=O)C2CCN(S(=O)(=O)c3ccc4c(c3)NC(=O)CO4)CC2)c1,nt,0%,4%,0%,-4%,-3%
COc1cccc(C2C3=C(CCCC3=O)Nc3nc(-c4cc(OC)c(OC)c(OC)c4)nn32)c1 (stereo unspecified),-2%,15%,4%,10%,0%,-1%
COc1ccc(C)cc1NC(=O)C1CC(=O)OC12CCCCC2 (stereo unspecified),-4%,-2%,-2%,-2%,-4%,13%
CCOCCOC(=O)COc1ccc2c(=O)c(Oc3ccc(OC)cc3)coc2c1,nt,-4%,-2%,-9%,-1%,1%
O=C(NC(=S)NNC(=O)c1ccccc1O)c1ccc(F)cc1,nt,2%,27µM*,3%,0%,2%
CC1CCN(C(=O)COC(=O)c2cccc(S(=O)(=O)N(C)c3ccccc3)c2)CC1,nt,-1%,11µM*,4%,-1%,12%
C/C(=N\NC(=O)c1nn(C)cc1Br)c1cccc(NC(=O)C(C)(C)C)c1,-7%,4%,?,-8%,-4%,-4%
Cc1ccc(-n2nc(C)c3c(C)c(CCC(=O)NCc4ccco4)c(C)nc32)cc1,-12%,-18%,5%,0%,0%,23µM*
O=C(COc1ccccc1)N1CCCCCCC1,nt,2%,0%,-2%,1%,12%
Cc1nc2c(-c3ccccc3)c(C)nn2c(C)c1CCC(=O)NCc1cccc(Cl)c1,1%,nt,-6%,nt,nt,nt
Fc1ccc(-c2nc(-c3cnccn3)no2)c(Cl)c1,nt,?,2.4µM*,0.32µM*,0.45µM*,?
O=C(Nc1nc(-c2ccccc2)cs1)c1ccc(Br)o1,-5%,6%,24µM*,20%,11%,?
CCOc1ccc(-c2ccc(SCC(=O)Nc3nnc(C)s3)nn2)cc1,?,0%,0.3µM*,?,?,?
O=C(NC(=S)N1CCN(c2ccc(Cl)cc2[N+](=O)[O-])CC1)c1ccco1,-24%,-2%,2%,1%,-3%,-4%
Cc1ccc(-n2nnc3c(SCC(=O)NCc4ccco4)ncnc32)cc1,-7%,1%,13µM*,12%,0%,24%
CN(C)C(=O)c1cc(C(=O)c2ccccc2F)c[nH]1,nt,4%,?,16%,20%,?
COc1ccc(S(=O)(=O)NCc2ccc(C(=O)NCCCN3CCCC(C)C3)cc2)cc1 (stereo unspecified),nt,-1%,-3%,-7%,-2%,21%
O=C(Nc1c2n(c(=S)n(-c3ccccc3)c1=O)CCCCC2)c1ccccc1,10%,4%,-5%,-3%,-5%,17%
O=S(=O)(Nn1c(O)c(C=C2N=c3ccccc3=N2)sc1=S)c1ccccc1,nt,-5%,15µM*,1%,-2%,?
Cc1cc(=O)[nH]c2nnc(-c3ccc(Cl)cc3)n12,nt,?,3.4µM*,?,2.8µM*,?
CCOC(=O)c1nn(-c2ccc3c(c2)OCO3)cc1O,?,?,12µM*,?,3.2µM*,?
